This is an account of results in PubChem BioAssay (NCI).

This is part of a sample that, as a whole, favours compounds with a hit. Of some 83,000 tested, about 20% had one in any assay.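 Treatment: one concentration, 48 hours, 96-well format. Scoring: percent growth, with anything below 10 considered active.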 Unmarked numbers belong to inactive results. Active and inactive are the calls of the source.

Some test systems named below: HCT-15 colon; HT29 colon; SNB-75 CNS; SNB-19 CNS; U251 CNS; PC-3 prostate; SK-MEL-5 melanoma; UACC-62 melanoma; LOX IMVI melanoma; SK-MEL-28 melanoma.
Common to all, as to experiment: NCI-60 one-dose screen, 48 h (100 = growth as untreated, 0 = no growth, -100 = all killed)
Settings in all cases: 10 µM unless noted

On to `CCOC(=O)C(=Cc1c(-c2ccccc2)[nH]c2ccccc12)C(=O)OCC`, for which the growth in the test with HCT-15 colon is 36.5%; in the test with HT29 colon, 31%; with SNB-75 CNS, 48.4%; in the test on SNB-19 CNS, 106%; in the test on U251 CNS, 52.9%; with PC-3 prostate, -16% (active). Besides, the growth was 41.6% in the test on SK-MEL-5 melanoma, 43.5% in the test with UACC-62 melanoma, 57.3% in the test with LOX IMVI melanoma and 62.5% in the test with SK-MEL-28 melanoma.

As for `COc1cc2cc(c1Cl)N(C)C(=O)C[C@H](OC(=O)[C@H](C)N(C)C(=O)CCS)C[C@]1(C)O[C@H]1[C@H](C)[C@@H]1C[C@@](O)(NC(=O)O1)[C@H](OC)/C=C/C=C(\C)C2`, the growth was 11.2% in the test on HCT-15 colon; 0.342% (active) in the test with HT29 colon; 21% in the test with SNB-75 CNS; 34% in the test with SNB-19 CNS; 10.2% with U251 CNS; 22% in the test on PC-3 prostate. Besides, the growth was -33.1% (active) in the test with SK-MEL-5 melanoma, 36.8% in the test with UACC-62 melanoma, 13.6% in the test with LOX IMVI melanoma and 57.2% in the test on SK-MEL-28 melanoma.

As to `CCOCCc1c(O)nc(SC)[nH]c1=O`, the growth in the test on HCT-15 colon was 98.2%; in the test on HT29 colon, 101%; in the test with SNB-75 CNS it was 78.7%; with SNB-19 CNS, 95.9%; with U251 CNS, 103%; with PC-3 prostate it was 91.1%. In addition, the growth is 103% in the test on SK-MEL-5 melanoma, 98.1% with UACC-62 melanoma, 105% in the test on LOX IMVI melanoma and 99.2% in the test with SK-MEL-28 melanoma.

Turning to `c1cc(CNC23CC4CC(CC(C4)C2)C3)cc(C[N+](Cc2cccc(CNC34CC5CC(CC(C5)C3)C4)c2)(Cc2cccc(CNC34CC5CC(CC(C5)C3)C4)c2)Cc2cccc(CNC34CC5CC(CC(C5)C3)C4)c2)c1` (stereo not given), the growth is 3.19% [42 µM] (active) in the test with HCT-15 colon; -5.66% [42 µM] (active) with HT29 colon; 36.9% [42 µM] in the test with SNB-75 CNS; 31.2% [42 µM] in the test on SNB-19 CNS; 11.6% [42 µM] with U251 CNS; 43% [42 µM] in the test on PC-3 prostate. In addition, the growth with SK-MEL-5 melanoma is 23.1% [42 µM]; in the test with UACC-62 melanoma, 30.3% [42 µM]; in the test on LOX IMVI melanoma, -4.47% [42 µM] (active); in the test on SK-MEL-28 melanoma, 51.5% [42 µM].

Consider `CCc1c(C(=O)N[C@@H](C(=O)OCc2ccccc2)C(C)O)[nH]c2ccc(Cl)cc12` (stereo not given in full), for which the growth with HCT-15 colon was 79.3%; in the test with HT29 colon, 72.8%; with SNB-75 CNS, 19.9%; in the test with SNB-19 CNS, 83.6%; in the test on U251 CNS it was 36.3%; in the test with PC-3 prostate, 82.1%. Besides, the growth with SK-MEL-5 melanoma is 84.1%; in the test with UACC-62 melanoma, 91.4%; in the test on LOX IMVI melanoma, 81.1%; in the test with SK-MEL-28 melanoma it was 100%.

On to `COC(=O)/C=C/c1cc(OC)c2c(c1)[C@@H](C(=O)OC)[C@H](c1ccc(OC)c(OC)c1)O2`, for which the growth in the test on HCT-15 colon was 32.2%; in the test with HT29 colon it was 11%; with SNB-75 CNS it was -3.43% (active); in the test on SNB-19 CNS it was 35%; in the test with U251 CNS it was 25.1%; in the test with PC-3 prostate it was 32.9%. Besides, the growth with SK-MEL-5 melanoma was 9.73% (active); in the test on UACC-62 melanoma, 33.6%; with LOX IMVI melanoma, 51.1%; in the test on SK-MEL-28 melanoma, 63.4%.

As for `COc1ccc(-c2nnc(N3CCN(C(=O)CN4CCN(c5ccc(OC)cc5)CC4)CC3)nc2-c2ccc(OC)cc2)cc1`, the growth was -40.9% (active) with HCT-15 colon; 4.12% (active) in the test on HT29 colon; 65.7% with SNB-75 CNS; 96.1% with SNB-19 CNS; 4.4% (active) in the test on U251 CNS; -96.4% (active) in the test with PC-3 prostate. In addition, the growth in the test on SK-MEL-5 melanoma was -50.2% (active); in the test on UACC-62 melanoma, -48.2% (active); in the test on LOX IMVI melanoma, -63.3% (active); in the test on SK-MEL-28 melanoma, -84.1% (active).

For the compound `CCCCCCN1C(=O)CN=C1Nc1ccc2cc3ccc(NC4=NCC(=O)N4CCCCCC)cc3nc2c1`, the growth in the test on HCT-15 colon was 49%; with HT29 colon it was 15.5%; in the test on SNB-75 CNS, 61.7%; in the test with SNB-19 CNS it was 48.4%; with U251 CNS it was 22.1%; in the test with PC-3 prostate, 51%. Moreover, the growth was 82.6% in the test on SK-MEL-5 melanoma, 82.6% in the test with UACC-62 melanoma, -41.8% (active) in the test with LOX IMVI melanoma and 85.9% with SK-MEL-28 melanoma.

As for `CCC[S@@](=O)c1ccc2nc(NC(=O)OC)[nH]c2c1`, the growth in the test with HCT-15 colon was 68.3%; in the test with HT29 colon, 62.5%; in the test with SNB-75 CNS, 82.6%; in the test with SNB-19 CNS, 87.6%; in the test with U251 CNS it was 82.2%; in the test with PC-3 prostate, 78.4%. For the same compound, the growth in the test on SK-MEL-5 melanoma is 83.3%; with UACC-62 melanoma, 72.7%; with LOX IMVI melanoma it was 90.2%; in the test on SK-MEL-28 melanoma, 89.3%.

`CC1=C/C(=N\N=C2/C=C(C)CC(C)(C)C2)CC(C)(C)C1`: the growth was 106% in the test with HCT-15 colon; 91.8% with HT29 colon; 94.9% in the test on SNB-75 CNS; 102% with SNB-19 CNS; 96% with U251 CNS; 94.8% with PC-3 prostate. Besides, the growth was 99% with SK-MEL-5 melanoma, 93.8% in the test on UACC-62 melanoma, 100% in the test on LOX IMVI melanoma and 116% with SK-MEL-28 melanoma.

In the case of `C=C(C)[C@@H]1CC[C@]2(C(=O)OCCOCCOCC[P+](c3ccccc3)(c3ccccc3)c3ccccc3)CC[C@]3(C)[C@H](CC[C@@H]4[C@@]5(C)CC[C@H](OC(=O)C(Cl)Cl)C(C)(C)[C@@H]5CC[C@]43C)[C@@H]12`, the growth is 11.1% in the test on HCT-15 colon; 5.74% (active) in the test with HT29 colon; 8.83% (active) in the test on SNB-75 CNS; 17.6% with SNB-19 CNS; -5.68% (active) with U251 CNS; -23.4% (active) in the test on PC-3 prostate. Also, the growth in the test on SK-MEL-5 melanoma was -99.1% (active); in the test on UACC-62 melanoma, -39.3% (active); with LOX IMVI melanoma, -91.3% (active); in the test with SK-MEL-28 melanoma, -43.9% (active).

Regarding `CC[C@]12C=CCN3CC[C@@]4(c5ccc(OC)cc5N(C)[C@H]4[C@@](O)(C(=O)OC)[C@@H]1OC(=O)CCC(=O)O[C@H]1CC[C@H]4[C@@H]5CC[C@H]6CC(=O)CC[C@]6(C)[C@H]5CC[C@]14C)[C@@H]32`, the growth is 15.1% in the test with HCT-15 colon; -2.17% (active) in the test with HT29 colon; 41.9% with SNB-75 CNS; 37.5% with SNB-19 CNS; 18.1% with U251 CNS; 12.3% in the test with PC-3 prostate. Also, the growth is 7.1% (active) with SK-MEL-5 melanoma, 29.3% in the test with UACC-62 melanoma, 27.9% in the test on LOX IMVI melanoma and 46.5% in the test on SK-MEL-28 melanoma.
